# This is a sample that favours compounds with a hit; in the whole collection about 17% have one here.
# TDP1 inh = qHTS Assay for Inhibitors of Tyrosyl-DNA Phosphodiesterase (TDP1) | Potency, µM (titrated, usually from 130 µM), for inactives: at the highest dose activity change, negative = inhibition, usual class: inhibitors | recombinant TDP1, AlphaScreen DNA substrate cleavage | Tyrosyl-DNA phosphodiesterase 1 (Homo sapiens), Q9NUW8 | hit rate 0.28% among 350,000; note: % is set by controls: 0 for no effect and ±100 for the full control effect; nearly all actives have a fitted effect of over 40% in size
#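 Recombinant human Tdp1 (E. coli-expressed, 1 nM final) preincubated with compounds 15 min at room temperature, then 5'-biotin/3'-phosphotyrosine-FITC DNA substrate (15 nM final) added for 5 min. AlphaScreen beads (10 ug/ml final) added 10 min; cleavage lowers signal.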
# TDP1 cell CPT = qHTS for Inhibitors of human tyrosyl-DNA phosphodiesterase 1 (TDP1): qHTS in cells in presence of CPT | hit rate 12% among 420,000 | Potency, µM (highest dose often 46.2 µM), for the others: at the top dose activity change, negative = growth inhibition, usual class: inhibitors | chicken DT40 Tdp1-/-;hTDP1 cells + 20 nM CPT, ATP luminescence, 48 h | AID 686979, 2013; note: % is set by controls: 0 for no effect and ±100 for the full control effect; nearly all actives have a fitted effect of over 55% in size
#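 Cell growth measured by CellTiter-Glo luminescence after a minimum 48 h, 37 C compound exposure with 20 nM CPT in Tdp1-knockout DT40 cells stably expressing hTDP1, seeded 400/well; qHTS titration format.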
# ClpP mod = qHTS Assay for Activators of ClpP. purified B. subtilis ClpP, FRET peptide cleavage, 20 min. Potency, µM (series often up to 57.5 µM), without a hit: at the top dose activity change, negative = active. hit rate 1.9% among 340,000; active = well fitted falling curve with a large enough effect; inconclusive = small, poorly fitted or top-dose-only effect; inactive = no such curve, though single readings can be large or run the other way; note: the source files actives as falling curves though it sought activators and does not explain the sign; nearly all actives have a fitted effect of over 65% in size
# Target sequence (P80244 whole entry, looked up): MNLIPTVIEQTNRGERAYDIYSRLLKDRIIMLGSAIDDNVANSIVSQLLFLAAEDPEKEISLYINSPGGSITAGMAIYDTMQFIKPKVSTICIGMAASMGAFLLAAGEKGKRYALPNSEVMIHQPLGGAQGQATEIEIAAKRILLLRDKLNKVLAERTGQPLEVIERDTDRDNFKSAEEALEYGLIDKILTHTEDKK
#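 ClpP 10 microg/mL final, pH 8 Tris/KCl buffer with BSA, glycerol, Tween-20; compound pinned in; FRET-FV substrate; RT 20 min; Ex320/Em430; ΔFRET vs ADEP 5.8 microM, DMSO, no enzyme.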
# DT40 TDP1 no CPT = qHTS for Inhibitors of human tyrosyl-DNA phosphodiesterase 1 (TDP1): qHTS in cells in absence of CPT; hit rate 15% among 420,000; DT40 Tdp1-/- hTDP1 cells, no CPT, ATP luminescence, 48 h; Potency, µM (series often up to 46.2 µM), without a hit: top-dose activity change, negative = growth inhibition, hits mostly inhibitors; note: % is set by controls: 0 for no effect and ±100 for the full control effect; nearly all actives have a fitted effect of over 55% in size
#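 Camptothecin absent (DMSO only). Human TDP1-complemented DT40 knockout cells, 400 cells/well, 37 °C for minimum 48 hr; ATP measured via CellTiter-Glo, 30 min dark incubation, luminescence.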
# * marks the source's active call; other numbers are inactive results; ? = inconclusive; / = not tested or not shown; ! = not active in a repeat; [ ] = remark or other dose. Unless noted, calls come from the whole dose curve; as a rule, active = well fitted curve in the direction sought with a large enough effect; inconclusive = small, poorly fitted or top-dose-only effect, or another doubt; inactive = no such curve, though single readings can be large; an effect the other way counts as inactive or inconclusive. Potency is the fitted concentration of half-maximal effect.
SMILES,TDP1 inh,TDP1 cell CPT,ClpP mod,DT40 TDP1 no CPT
C[C@H]1COC2=C1C(=O)C(=O)c1c2ccc2c1CCCC2(C)C,21%,5.2µM*,-9%,5.2µM*
CC[C@H](CC[C@@H](C)C1CC[C@H]2[C@@H]3CC=C4C[C@@H](O)CC[C@]4(C)[C@H]3CC[C@]12C)C(C)C (some centres not stated),9%[56.1 µM],5%,/,-5%
Clc1ccc(OCC#CCN2CCCCCC2)cc1,3%,-20%,-1%,?
Cc1ccc2c(c1)[C@@H]1CN(C)CC[C@@H]1N2C(=O)Nc1cccc(C(F)(F)F)c1,5%,11µM*,0%,11µM*
O=C(O)[C@H](O)[C@@H](O)C(=O)O,/,16%,-2%,19%
CC(=O)Oc1c2c(c(CC=C(C)C)c3c1C(=O)C1=CC4CC5C(C)(C)OC(C/C=C(\C)C(=O)O)(C4=O)[C@]15O3)OC(C)(CCC=C(C)C)C=C2 (some centres not stated),9%,0.82µM*,/,0.92µM*
O=[N+]([O-])c1ccc(Cl)c([N+](=O)[O-])c1,/,3.7µM*,-3%,4.6µM*
COC(=O)C1=C(c2ccc(F)cc2OCc2ccccc2)C[C@@H]2CC[C@H]1N2C(=O)N1CCC(O)(c2ccc(Cl)cc2)CC1,2%,?,-8%,23µM*
COc1ccc(OC(=O)N2C/C(=C/c3ccccc3)C(=O)/C(=C\c3ccccc3)C2)cc1,/,1.2µM*,2%,1.5µM*
CCC(=O)c1c(O)n(C2CCCCCC2)c(=O)[nH]c1=O,2%,6.5µM*,-1%,16µM*
Cc1[nH]cnc1CCN,15%,/,/,/
CCON=O,/,0.094µM*,/,?
COc1cccc(-c2nn(Cc3ccccc3)cc2C(=O)O)c1,0%,15%,/,2%
C[N@+]12CCCC[C@@H]1CCC(=C(c1cccs1)c1cccs1)C2,/,27µM*,/,19µM*
COc1ccc(-c2cc(-c3ccccc3)[n+](C)c(-c3ccccc3)c2)cc1,-2%,1µM*,/,0.58µM*
COc1ccc([C@H]2CC(=O)C=C(c3ccc4c5c(cccc35)CC4)C2)cc1,0%,?,-17%,?
CC1([N+](=O)[O-])COP(=O)(Nc2ccc(Cl)cc2)OC1 (configuration not stated),/,?,-1%,?
CCC(=O)OC1CCC2C3CCC4CC(=O)C=CC4(C)C3CCC12C (configuration not stated),/,-71%,/,21µM*
O=C(CNC(=O)c1ccco1)OCN1C(=O)c2ccccc2C1=O,0%,?,-1%,?
Cc1nc2ccccc2c(=O)n1-c1cccc([N+](=O)[O-])c1,/,5%,2%,-7%
COC(=O)[C@H]1C[C@H]2CC[C@H](O)C[C@H]2N1CC1CC1,2%,/,/,/
COc1cccc(-c2nc3c(C#N)c[nH]n3c2NC2CCCCC2)c1OC,3%,?,0%,21µM*
CCN1C[C@]2(COC)CC[C@H](O)[C@@]34[C@@H]5C[C@H]6[C@@H](OC)[C@H]5[C@](O)(C[C@@H]6OC)[C@@](O)([C@@H](OC)[C@H]23)[C@@H]14,6%[56.1 µM],/,/,/
C[C@@H]1C[C@H](C)C[C@H](C)[C@@H](O)CC(=O)O[C@H]([C@H]2CCC[C@H]2C(=O)O)C/C=C/C=C(/C#N)[C@H](O)[C@@H](C)C1,8%,/,/,/
CCOC(=O)c1ccccc1N,-1%,8%,4%,-6%
SMILES,TDP1 inh,TDP1 cell CPT,ClpP mod,DT40 TDP1 no CPT
CC(C)C(OC(=O)c1ccco1)C(=O)NCc1ccco1 (configuration not stated),-1%,?,-4%,?
COC(=O)[C@@]1(C)[C@H]2C(=O)N(Cc3ccccc3)C(=O)[C@H]2[C@H]2CN=C(SCc3ccc(Cl)cc3)N21,1%[56.1 µM],?,1%,?
CCC1C(C)=NN=C(c2ccc(OC)c(OC)c2)c2cc(OC)c(OC)cc21 (configuration not stated),8%,?,/,?
CCc1ccccc1N1C(=O)N(Cc2ccccc2C)c2ccccc2S1(=O)=O,-1%,?,0%,16µM*
CN1CC[C@@]2(CCCN(C(=O)c3csnn3)C2)C1,/,2%,/,-14%
O=C(NC1CCCCC1)c1ccc(CSc2nc3ccncc3n2Cc2ccc(F)cc2)cc1,8%,?,-9%,?
O=C(O)CCCC[C@@H]1SC[C@H]2NC(=O)N[C@@H]12,30%[56.1 µM],6%,/,-12%
c1cc2n(c1)-c1c(ccc3c1OCO3)CNC2c1ccc2c(c1)OCO2 (configuration not stated),6%,?,2%,13µM*
OC1(c2ccc(Cl)cc2)CCN(Cc2c[nH]c3ccccc23)CC1,8%[56.1 µM],13µM*,2%,16µM*
CC(C)[C@H](CN(N=O)[C@@H](Cc1ccccc1)CN(C)N=O)N(CCc1ccccc1)N=O,3%,23µM*,-4%,23µM*
CN(C)C(=O)Oc1ccc(Br)cc1C(=O)Nc1ccc(F)c(Cl)c1,-1%,23µM*,/,23µM*
O=C(NN=Cc1ccc(N(CCCl)CCCl)cc1)c1cccnc1,/,7.3µM*,/,9.2µM*
O=c1ccc(=O)[nH][nH]1,2%,/,/,/
Cc1ccccc1Nc1c(-c2ccc(Br)cc2O)nc2sccn12,5%,?,-12%,?
COc1ccc(OC)c(N2C(=O)CC(=O)NC2=O)c1,2%,4%,-2%,5%
Cc1cc2c(cc(C(=O)N3CCC(C(=O)NC4CCCC4)CC3)n2Cc2c(F)cccc2Cl)o1,/,18µM*,1%,23µM*
O=c1c2ccccc2nc(-c2ccc([N+](=O)[O-])cc2)n1-c1ccccc1,1%,-26%,-4%,-4%
CC(C)[N+](C)(C)CC(O)CN(c1ccccc1)c1ccccc1 (configuration not stated),3%,?,-4%,-27%
Cc1onc(-c2ccccc2Cl)c1C(=O)NCc1ccc2c(c1)cc(C)n2C,/,?,-2%,6.5µM*
C=C1C(=O)OC2C1CCC(C)C1(O)C=CC(=O)C21C (configuration not stated),/,2.6µM*,2%,2.3µM*
CC(C)CC1C(=O)N(Cc2cn(CC3CCCCC3)nn2)CCS(=O)(=O)N1Cc1ccc(-c2ccc(F)nc2)cc1 (configuration not stated),/,21µM*,2%,18µM*
CCOC(=O)[C@]12Cc3cc(C)ccc3[C@H]1N(CCC(=O)OC)C(=O)c1ccccc12,/,23µM*,-2%,16µM*

# Source: PubChem BioAssay
